Screening data deposited in PubChem BioAssay by National Center for Advancing Translational Sciences (NCATS).
In the library only some 3.7% were active in any assay of this set; here they are far more common.
Nrf2 activator: qHTS of Nrf2 Activators. AREc32 ARE-luciferase reporter (MCF7-derived line), luminescence, 24 h. Potency, µM (top dose mostly 46.1 µM), most hits filed as activators. 410,000 compounds, 0.31% hits. AID 624171, 2012; also: nearly all actives have a fitted effect of over 65% in size
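Luciferase luminescence (Steady-Glo, 30 min at room temperature) served as the read-out of ARE activation in AREc32 cells treated with compounds for 24 hr at 37 deg C.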
ELG1 DNA repair: qHTS screen for small molecules that inhibit ELG1-dependent DNA repair in human embryonic kidney (HEK293T) cells expressing luciferase-tagged ELG1. HEK293T ELG1-luciferase reporter, luminescence, 16 h; DNA damage induced by 5-fluorouridine. Potency, µM (highest dose often 46.1 µM), hits mostly inhibitors. 330,000 compounds, 2.3% hits. AID 504467, 2011; also: nearly all actives have a fitted effect of over 55% in size
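Cells (2,000 per well) received 5-fluorouridine plus test compound or DMSO and were incubated 16 hr at 37 °C, 5% CO2. Luciferase activity was read by luminescence 30 min after ONE-Glo addition; signal suppression marked inhibition of damage-induced ELG1 function.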
Nrf2 block: Nrf2 qHTS screen for inhibitors; A549 ARE-Fluc reporter, luciferase luminescence, 18-24 h; Potency, µM (doses to about 46 µM), actives largely listed as inhibitors; 360,000 compounds, 2.1% hits; AID 504444, 2011; also: nearly all actives have a fitted effect of over 60% in size
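Cells were seeded and rested 2 h, then exposed to compounds for 18-24 h. CellTiter-Fluor was read first as a viability measure. BugLite was added 15 min before the final luminescent read of ARE-luciferase activity in A549 cells.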
A549 tox: Nrf2 qHTS screen for inhibitors: counterscreen for cytotoxicity | 390,000 compounds, 0.16% hits | AID 504648, 2011 | Potency, µM (doses to about 46 µM), usual class: inhibitors | A549 ARE-Fluc cells, CellTiter-Fluor viability, 18-24 h
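A549 ARE_Fluc cells in 5% FBS OPTI-MEM were exposed to compounds in concentration-response for 18-24 h at 37 deg C. Viability was read by CellTiter-Fluor fluorescence (Ex 405/Em 525) after 30 min, before the luciferase read.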
A number is an active result; n = inactive; u = inconclusive; x = not tested or not shown; [ ] = dose if it differs, or a comment. Calls follow the shape of the dose curve; as a rule, active = well fitted curve in the direction sought with a large enough effect; inconclusive = small, poorly fitted or top-dose-only effect, or another doubt; inactive = no such curve, though single readings can be large; an effect the other way counts as inactive or inconclusive.

SMILES | Nrf2 activator | ELG1 DNA repair | Nrf2 block | A549 tox
Cc1ccc(/C=C/C(=O)N2CCc3ccccc32)o1 | 11.2µM | u | u | n
COCCNC(=O)C1CCCN(S(=O)(=O)c2ccc3c(ccn3C)c2)C1 (configuration not stated) | n | x | x | n
COc1ccc(C(=O)NC(C)c2nc3ccccc3n2C)cc1OC (configuration not stated) | n | n | n | n
COc1cccc(N2CCN(C(=O)c3cc4c(=O)n(Cc5ccco5)ccc4nc3C)CC2)c1 | n | x | u | n
CC1Sc2ccc(S(=O)(=O)N3CCC(C(=O)Nc4ccc(Cl)cc4)CC3)cc2NC1=O (configuration not stated) | n | 4.61µM | n | n
CCC(C)NC(=O)c1nc2c(nnn2Cc2ccccc2Cl)c(=O)[nH]1 (configuration not stated) | n | n | n | n
Cc1c(C#N)c(O)n(CCO)c(=O)c1N=Nc1ccc(S(N)(=O)=O)cc1 | n | n | n | 15µM
CCc1cccc(C)c1NC(=S)NCCc1c(C)[nH]c2ccc(C)cc12 | n | n | u | n
O=C(Cn1cc(S(=O)(=O)Cc2ccc(F)cc2)c2ccccc21)NCc1ccccc1Cl | n | x | n | n
O=C1/C(=C\c2ccco2)NC(=S)N1c1ccccc1 | 8.9µM | u | u | n
CCOc1ccc(Oc2ccc(S(=O)(=O)N3CCOCC3)cc2N)cc1 | n | 9.2µM | u | n
O=C(Nc1ccccc1)c1ccc(CN2CCc3ccccc3C2)cc1 | n | u | n | n
COc1ccc(C2NC(=S)NC3=C2CCCC3=C2SCCS2)cc1 (configuration not stated) | 3.2µM | u | u | n
COc1ccccc1N1CCN(C(=O)c2sc3ncnc(N4CCN(c5ccccn5)CC4)c3c2C)CC1 | n | 18µM | u | n
CCC1CCCCN1S(=O)(=O)c1ccc(NC(=O)c2ccncc2)cc1 (configuration not stated) | n | 5.17µM | 8.2µM | n
CCOc1ccc(-c2ccc(/C=C3/C(=N)N4C(C)=CSC4=NC3=O)o2)c([N+](=O)[O-])c1 | n | 26µM | n | n
COc1ccc(C(=O)Nc2cccc(NC(=O)c3ccc(OC)c(OC)c3)n2)cc1OC | n | 2.91µM | n | n
COc1ccc(Cl)cc1NC(=O)Nc1cccc([N+](=O)[O-])c1C | n | u | 13µM | n
CC(=O)Nc1ccc(-c2csc(NC(=O)Cc3cccc(F)c3)n2)cc1 | n | 18µM | 21µM | n
CN(CC(=O)Nc1ccc(Cl)c(C(F)(F)F)c1)C(=O)C1CCN(C(=O)c2ccc(Cl)cc2)CC1 | n | x | 23µM | u
COc1cc(CC(=O)OCC(=O)N2CC(=O)Nc3ccccc32)cc(OC)c1OC | n | n | n | n
CC(C)[C@H](NC(=O)c1ccc(Br)cc1)C(=O)NC1CCCCC1 | n | u | n | n
COc1ccc(CC(=O)Nc2cccc(S(=O)(=O)N3CCOCC3)c2)cc1OC | n | n | n | n
CC(C)(C)c1ccc(OCCCC(=O)Nc2nnc(C3CC3)s2)cc1 | n | x | x | x
COc1ccc(CNC(=O)Cc2csc3nc(-c4ccc(F)cc4)cn23)cc1 | n | x | x | n
SMILES | Nrf2 activator | ELG1 DNA repair | Nrf2 block | A549 tox
CSc1ccc(CCNC(=O)CCn2c(=O)c3cccn3c3cccnc32)cc1 | n | x | u | n
Cc1nc(NC(=O)/C=C/c2ccccc2)n[nH]1 | 7.08µM | u | n | n
Cc1c(P(=S)(c2ccccc2)c2ccccc2)c2ccccc2n1CCCc1ccccc1 | x | x | n | n
COc1ccc(CC2C(=O)NC(C)C(=O)N(C)C3Cc4ccc(cc4)Oc4cc(ccc4O)CC(C(=O)NC(C)C(=O)NC(C)C(=O)N2C)N(C)C3=O)cc1 (configuration not stated) | n | x | 1.6µM | 2.3µM
CC1(C)c2ssc(=S)c2-c2ccccc2N1C(=O)CSC1=NCCS1 | n | n | 14.6µM | n
CCc1ccc(-c2nc(CN3CCC(C(=O)N4CCN(c5ccccc5)CC4)CC3)c(C)o2)cc1 | n | u | n | n
CNC(=O)COc1ccccc1C(=O)Nc1ccc2c(c1)oc1ccccc12 | n | u | 7.31µM | n
CCOc1cc(C(=O)Nc2ccc(-c3nnc4n3CCCCC4)cc2)cc(OCC)c1OCC | n | x | u | n
CC1CN(C2CCCCC2)C(=S)N(c2ccccc2)C1=O (configuration not stated) | n | x | n | n
O=C1C(=O)N(C2CCN(C(=O)c3ccccc3Cl)CC2)CCN1Cc1ccc(F)cc1 | n | x | n | n
COc1ccc(Br)cc1C(=O)Nc1ccc(N2CCN(S(C)(=O)=O)CC2)cc1 | n | n | 18.4µM | n
CCOC(=O)C1CCN(c2ccc(C(N)=O)cc2[N+](=O)[O-])CC1 | n | n | n | n
O=C(Nc1ccc(C(O)c2ccccc2)cc1)[C@@H]1O[C@H](CO)[C@@H](O)[C@H]1O (some centres not stated) | n[9.22 µM] | x | x | x
COC(=O)c1cc(CSc2nc3ccc(C)cc3[nH]2)oc1C | n | u | 21µM | n
O=S(=O)(c1ccccc1C(F)(F)F)N1CCN(S(=O)(=O)c2ccccc2C(F)(F)F)CC1 | n | n | n | n
O=C(/C=C/Nc1cccc(O)c1)c1ccccc1 | 14.1µM | u | n | n
CCc1nc(SCC(=O)Nc2nnc(CC)s2)c2c(=O)n(C)c(=O)n(C)c2n1 | n | 16µM | u | n
CCc1noc(C)c1C(=O)Nc1nc(-c2ccc(OC)cc2)cs1 | n | n | n | n
CC(C(=O)N1CCCCC1)n1ncn2cccc2c1=O (configuration not stated) | n | n | n | n
COc1cccc2cc(-c3nc(-c4ccc(Cl)cc4)cs3)c(=O)oc12 | n | x | x | n
CC1CN(S(=O)(=O)c2cccc(C(=O)Nc3ccccc3N3CCCC3)c2)CC(C)O1 (configuration not stated) | n | n | 23.1µM | n
CCN(CC)S(=O)(=O)c1ccc(NC2CCCc3ccccc32)nc1 (configuration not stated) | n | u | 14.6µM | n
Cc1cccc(OCC(=O)Nc2cccc(C(=O)OCc3cc(=O)n4nc(C(C)C)sc4n3)c2)c1 | n | x | x | n
CC1(C(=O)Nc2ccc(Cl)cc2)Cc2c(-c3ccc4c(c3)OCO4)ccnc2O1 (configuration not stated) | n | x | x | x
O=C(Nc1nc(-c2ccccc2)cs1)c1cccc([N+](=O)[O-])c1 | n | n | 8.2µM | n
CCN(CC)S(=O)(=O)c1ccc(C(=O)Nc2ccc(Cc3ccncc3)cc2)cc1 | n | u | 21µM | n
[O-][n+]1c2c(c3c4non(O)c4ccc31)CCCC2 | n | 23.1µM | n | u
